Common to all, as to set-up: scale not given: direction of the effect not stated beside the values
Assay [1] deals with Protein translocase subunit SecA (Escherichia coli (strain K12)) (UniProt P10408). Kind of assay: Assay to Identify E. coli SecA ATPase Inhibitors. Type of assay: functional. The conditions noted are these: 30 µM.
Assay [2] has as its target T1, Ubiquitin-activating enzyme e1, putative (Leishmania donovani (strain BPK282A1)) (UniProt E9BSI1).
T1 sequence (whole entry): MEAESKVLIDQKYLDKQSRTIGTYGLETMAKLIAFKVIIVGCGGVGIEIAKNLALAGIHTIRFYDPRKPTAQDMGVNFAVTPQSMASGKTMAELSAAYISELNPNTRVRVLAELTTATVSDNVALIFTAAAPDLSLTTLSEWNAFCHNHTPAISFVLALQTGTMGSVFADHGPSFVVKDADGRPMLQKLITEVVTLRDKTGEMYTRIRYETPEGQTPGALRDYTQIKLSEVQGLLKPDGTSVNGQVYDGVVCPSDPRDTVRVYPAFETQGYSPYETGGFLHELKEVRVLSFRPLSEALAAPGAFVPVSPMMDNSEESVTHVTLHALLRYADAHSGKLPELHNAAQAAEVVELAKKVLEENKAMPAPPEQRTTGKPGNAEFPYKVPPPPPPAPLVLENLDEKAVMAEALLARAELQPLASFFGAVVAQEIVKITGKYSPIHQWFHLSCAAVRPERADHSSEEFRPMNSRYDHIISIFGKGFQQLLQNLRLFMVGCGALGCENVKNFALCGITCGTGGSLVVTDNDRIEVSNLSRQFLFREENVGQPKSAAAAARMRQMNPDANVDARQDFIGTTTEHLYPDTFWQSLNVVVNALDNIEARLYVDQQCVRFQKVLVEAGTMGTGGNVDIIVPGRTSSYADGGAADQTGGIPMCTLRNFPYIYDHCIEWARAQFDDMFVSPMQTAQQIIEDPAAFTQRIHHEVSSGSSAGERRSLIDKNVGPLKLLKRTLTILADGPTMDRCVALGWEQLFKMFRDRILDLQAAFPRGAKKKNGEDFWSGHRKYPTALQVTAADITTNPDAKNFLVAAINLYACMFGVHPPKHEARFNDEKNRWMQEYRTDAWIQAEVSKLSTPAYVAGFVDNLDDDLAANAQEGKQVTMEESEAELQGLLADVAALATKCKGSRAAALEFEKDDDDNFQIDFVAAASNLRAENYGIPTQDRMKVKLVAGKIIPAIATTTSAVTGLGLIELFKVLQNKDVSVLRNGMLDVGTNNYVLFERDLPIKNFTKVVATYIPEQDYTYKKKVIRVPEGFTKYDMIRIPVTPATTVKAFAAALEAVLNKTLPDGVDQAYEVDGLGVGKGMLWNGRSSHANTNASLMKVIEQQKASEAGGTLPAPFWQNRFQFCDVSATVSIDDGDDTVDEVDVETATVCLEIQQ
The assay can be described thus: Leishmania donovani Ubiquitin Activating Enzyme (LdE1). Type of assay: functional. The conditions noted are these: 30 µM.

Assay [3] concerns the target AMP-activated protein kinase, AMPK (Homo sapiens) (UniProt P54646+O43741+P54619+Q9UGJ0+Q9Y478+Q13131+Q9UGI9). The assay can be described thus: AMP-dependent Kinase enzyme assay. An in vitro enzyme assay that detects ADP turnover that is directly proportional to AMPK activity. This uses naive AMPK that is activated during the assay with MK-8722. Type of assay: functional. The conditions noted are these: 30 µM.

In assay [4] the target is Sialic acid-binding Ig-like lectin 9 (Homo sapiens) (UniProt Q9Y336). The assay can be described thus: Hs-Siglec9 ALPHAscreen SOP 20170721. The following applies: 10 µM. (In Alpha technology, singlet oxygen from a donor bead excites a nearby acceptor bead.)
Sequence of Sialic acid-binding Ig-like lectin 9 (Homo sapiens) (Q9Y336 whole entry): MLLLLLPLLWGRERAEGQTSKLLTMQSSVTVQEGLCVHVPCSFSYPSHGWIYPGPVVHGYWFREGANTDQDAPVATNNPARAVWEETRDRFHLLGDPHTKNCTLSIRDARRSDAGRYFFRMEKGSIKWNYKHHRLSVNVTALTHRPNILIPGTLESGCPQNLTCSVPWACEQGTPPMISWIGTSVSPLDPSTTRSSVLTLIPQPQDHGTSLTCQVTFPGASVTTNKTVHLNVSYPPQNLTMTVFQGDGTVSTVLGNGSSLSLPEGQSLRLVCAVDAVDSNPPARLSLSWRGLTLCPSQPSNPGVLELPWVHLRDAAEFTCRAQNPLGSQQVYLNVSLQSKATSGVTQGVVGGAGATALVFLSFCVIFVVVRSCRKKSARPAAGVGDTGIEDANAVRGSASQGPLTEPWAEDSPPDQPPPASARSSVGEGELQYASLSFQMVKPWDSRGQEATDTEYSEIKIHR
Assay [5] deals with Trypanosoma cruzi. Kind of assay: Trypanosoma cruzi phosphomannomutase and mannose-1-phosphate guanylyltransferase assay. Type of assay: functional. The following applies: 10 µM.
The target of assay [6] is T2, Arginase-2, mitochondrial (Homo sapiens) (UniProt P78540).
T2 sequence (whole entry): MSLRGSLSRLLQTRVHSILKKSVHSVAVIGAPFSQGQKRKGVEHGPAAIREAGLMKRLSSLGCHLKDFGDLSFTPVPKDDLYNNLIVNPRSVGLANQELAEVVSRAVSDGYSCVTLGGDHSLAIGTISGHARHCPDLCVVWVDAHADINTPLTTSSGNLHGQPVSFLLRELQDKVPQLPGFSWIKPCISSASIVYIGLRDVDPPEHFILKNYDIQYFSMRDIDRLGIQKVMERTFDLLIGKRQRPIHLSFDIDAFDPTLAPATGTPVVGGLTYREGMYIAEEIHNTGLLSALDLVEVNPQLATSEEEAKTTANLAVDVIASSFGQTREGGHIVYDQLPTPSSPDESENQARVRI
Kind of assay: in vitro enzyme assay to detect the production of urea directly proportional to the activity of Arginase II. Also: in the data most compounds retested in dose-response had high values. Type of assay: functional. The following applies: 33.3 µM.

Assay [7] has as its target T3, Proteasome subunit beta (Trypanosoma cruzi) (UniProt O96673).
T3 sequence (whole entry): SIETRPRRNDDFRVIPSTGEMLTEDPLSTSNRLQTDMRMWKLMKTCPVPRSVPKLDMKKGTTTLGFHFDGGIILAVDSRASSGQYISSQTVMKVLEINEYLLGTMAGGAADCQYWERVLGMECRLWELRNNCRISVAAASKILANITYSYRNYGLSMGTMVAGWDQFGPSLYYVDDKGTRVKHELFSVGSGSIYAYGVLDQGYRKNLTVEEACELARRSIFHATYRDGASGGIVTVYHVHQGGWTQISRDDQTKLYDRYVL
The assay can be described thus: Trypanosoma cruzi proteasome chymotrypsin-like activity (TcProtChymo) assay. Also: in the data most compounds retested in dose-response had high values. The following applies: 9.37 µM. Type of assay: functional.

Assay [8] is filed under the species Homo sapiens. Kind of assay: To identify inhibition of the IFN signalling (Jak-Stat) pathway via expression of an eGFP reporter gene under the control of an IFN-stimulated response element (ISRE) containing MxA promoter. Type of assay: functional. The conditions noted are these: 30 µM. Background: In a reporter assay the amount or activity of a reporter protein is the signal.

In assay [9] the target is T4, Tyrosyl-tRNA synthetase, putative (Trypanosoma cruzi (strain CL Brener)) (UniProt Q4DSP6).
T4 sequence (whole entry): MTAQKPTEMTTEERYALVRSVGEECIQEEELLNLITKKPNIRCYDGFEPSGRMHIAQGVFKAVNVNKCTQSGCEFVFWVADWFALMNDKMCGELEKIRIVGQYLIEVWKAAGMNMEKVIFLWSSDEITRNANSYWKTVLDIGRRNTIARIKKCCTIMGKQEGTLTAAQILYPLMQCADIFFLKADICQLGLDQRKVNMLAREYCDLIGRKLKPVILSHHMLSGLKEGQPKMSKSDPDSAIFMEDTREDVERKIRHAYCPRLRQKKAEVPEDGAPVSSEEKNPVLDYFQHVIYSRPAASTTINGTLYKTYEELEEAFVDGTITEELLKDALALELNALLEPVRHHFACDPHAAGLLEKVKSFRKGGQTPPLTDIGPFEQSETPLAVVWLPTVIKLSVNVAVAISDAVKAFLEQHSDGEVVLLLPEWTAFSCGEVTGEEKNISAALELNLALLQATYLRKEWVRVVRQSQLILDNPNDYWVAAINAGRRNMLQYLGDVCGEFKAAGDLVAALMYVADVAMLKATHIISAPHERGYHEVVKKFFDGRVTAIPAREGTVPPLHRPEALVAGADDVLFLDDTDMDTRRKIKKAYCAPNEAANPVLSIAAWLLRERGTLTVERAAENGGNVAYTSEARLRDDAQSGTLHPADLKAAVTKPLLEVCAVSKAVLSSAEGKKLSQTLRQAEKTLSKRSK
The assay can be described thus: Trypanosoma cruzi tyrosyl tRNA synthetase (TcYRS) _High Tyrosine SOP. Also: in the data most compounds retested in dose-response had high values. Type of assay: functional. The conditions noted are these: 30 µM.

Assay [10] has as its target T4, Tyrosyl-tRNA synthetase, putative (Trypanosoma cruzi (strain CL Brener)). Kind of assay: Trypanosoma cruzi tyrosyl tRNA synthetase (TcYRS) SOP. Type of assay: functional. The following applies: 30 µM.
The target in assay [11] is Chromo domain-containing protein 1 (Saccharomyces cerevisiae (strain ATCC 204508 / S288c) (Baker's yeast)) (UniProt P32657). Kind of assay: ScCHD-1 Enzyme Inhibition Assay. Also: in the data most compounds retested in dose-response had high values. Type of assay: functional. The conditions noted are these: 30 µM.
Sequence of Chromo domain-containing protein 1 (Saccharomyces cerevisiae (strain ATCC 204508 / S288c) (Baker's yeast)) (P32657 whole entry, the tested form may be a part): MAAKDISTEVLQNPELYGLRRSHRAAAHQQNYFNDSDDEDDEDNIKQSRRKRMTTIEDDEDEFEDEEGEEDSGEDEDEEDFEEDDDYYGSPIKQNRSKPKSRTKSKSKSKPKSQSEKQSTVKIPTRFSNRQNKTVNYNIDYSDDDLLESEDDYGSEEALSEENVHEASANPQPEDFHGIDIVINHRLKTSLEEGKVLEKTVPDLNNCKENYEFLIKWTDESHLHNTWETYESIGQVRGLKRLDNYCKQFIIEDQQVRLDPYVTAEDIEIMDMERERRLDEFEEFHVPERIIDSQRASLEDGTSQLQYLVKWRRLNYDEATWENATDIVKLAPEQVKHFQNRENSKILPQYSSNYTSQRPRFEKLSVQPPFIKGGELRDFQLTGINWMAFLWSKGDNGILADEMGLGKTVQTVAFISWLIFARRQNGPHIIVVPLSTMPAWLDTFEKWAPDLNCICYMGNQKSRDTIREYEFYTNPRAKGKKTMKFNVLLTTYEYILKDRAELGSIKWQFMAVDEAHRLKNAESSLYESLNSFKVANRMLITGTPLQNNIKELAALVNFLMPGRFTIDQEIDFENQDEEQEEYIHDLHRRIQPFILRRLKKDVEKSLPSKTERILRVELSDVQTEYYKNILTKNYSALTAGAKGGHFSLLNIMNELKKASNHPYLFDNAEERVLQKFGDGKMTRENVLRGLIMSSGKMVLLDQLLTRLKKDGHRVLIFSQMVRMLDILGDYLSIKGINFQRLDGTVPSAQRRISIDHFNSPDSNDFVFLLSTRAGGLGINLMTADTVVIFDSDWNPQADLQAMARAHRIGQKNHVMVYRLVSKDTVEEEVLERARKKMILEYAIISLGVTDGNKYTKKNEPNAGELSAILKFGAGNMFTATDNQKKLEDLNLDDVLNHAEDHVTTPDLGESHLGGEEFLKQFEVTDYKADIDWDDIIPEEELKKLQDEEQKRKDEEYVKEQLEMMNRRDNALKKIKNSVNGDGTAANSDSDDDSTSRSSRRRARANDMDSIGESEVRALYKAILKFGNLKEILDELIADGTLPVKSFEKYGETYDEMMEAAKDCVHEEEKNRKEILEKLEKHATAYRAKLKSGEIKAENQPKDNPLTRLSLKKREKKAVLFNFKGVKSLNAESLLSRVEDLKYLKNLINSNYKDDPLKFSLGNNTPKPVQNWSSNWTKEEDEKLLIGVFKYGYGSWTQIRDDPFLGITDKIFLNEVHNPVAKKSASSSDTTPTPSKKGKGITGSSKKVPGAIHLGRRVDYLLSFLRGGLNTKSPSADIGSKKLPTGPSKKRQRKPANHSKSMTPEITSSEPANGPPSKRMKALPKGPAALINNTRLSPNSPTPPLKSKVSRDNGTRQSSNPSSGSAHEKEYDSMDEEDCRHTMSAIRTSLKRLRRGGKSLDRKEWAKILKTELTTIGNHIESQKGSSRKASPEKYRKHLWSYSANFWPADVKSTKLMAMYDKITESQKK

Consider 11 compounds from ChEMBL document CHEMBL3988442, “University of Dundee, Small-Polar-MMV Screening Library” (2021).

For some of these results: Potency and affinity values are given separately.

Sequence of Protein translocase subunit SecA (Escherichia coli (strain K12)) (P10408 whole entry): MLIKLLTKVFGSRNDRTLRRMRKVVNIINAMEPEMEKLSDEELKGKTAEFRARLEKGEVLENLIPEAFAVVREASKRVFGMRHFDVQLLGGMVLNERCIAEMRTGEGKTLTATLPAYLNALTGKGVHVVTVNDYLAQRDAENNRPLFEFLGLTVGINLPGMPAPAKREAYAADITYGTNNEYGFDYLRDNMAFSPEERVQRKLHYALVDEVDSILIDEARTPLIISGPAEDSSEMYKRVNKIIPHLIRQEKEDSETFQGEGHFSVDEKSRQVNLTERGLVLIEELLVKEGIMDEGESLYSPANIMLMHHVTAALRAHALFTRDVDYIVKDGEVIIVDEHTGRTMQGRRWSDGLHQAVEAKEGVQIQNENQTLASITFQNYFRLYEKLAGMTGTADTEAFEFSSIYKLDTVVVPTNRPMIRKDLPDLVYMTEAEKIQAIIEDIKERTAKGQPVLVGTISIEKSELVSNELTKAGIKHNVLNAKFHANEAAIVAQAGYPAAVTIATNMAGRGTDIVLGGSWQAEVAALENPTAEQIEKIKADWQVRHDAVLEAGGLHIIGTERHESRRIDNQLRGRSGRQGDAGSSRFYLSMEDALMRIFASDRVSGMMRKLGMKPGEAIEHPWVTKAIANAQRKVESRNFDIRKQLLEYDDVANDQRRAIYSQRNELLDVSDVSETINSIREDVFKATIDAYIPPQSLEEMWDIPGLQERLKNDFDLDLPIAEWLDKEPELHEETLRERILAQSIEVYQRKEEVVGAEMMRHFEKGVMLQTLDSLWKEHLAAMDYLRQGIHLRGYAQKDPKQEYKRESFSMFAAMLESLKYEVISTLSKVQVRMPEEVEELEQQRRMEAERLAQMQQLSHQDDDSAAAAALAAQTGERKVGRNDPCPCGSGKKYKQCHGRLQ

Consider `CN(CCc1ccccc1)Cc1cc(C(=O)N2CCCC2(C)C)no1`, for which the Percent Effect is 8.96% in [1]; 13.7% in [2]; -8.24% in [3]; 6.18% in assay [4]; -2.38% in assay [5]; -17.6% in [6]. The Percent Effect in assay [7] is 11%; in assay [8] it was 33.7%; in [9] it was 8.33%; in assay [10], 11.1%; in assay [11] it was -0.0446%.
With `CC1CCCCN1CCNC(=O)c1ccn(-c2ccc(F)cc2)n1` (stereo unspecified), the Percent Effect in assay [1] was -2.64%; in assay [2] it was 18.9%; in [3], 3.92%; in assay [4] it was 3.77%; in [5], 6.51%; in assay [6] it was -16%. For the same compound, the Percent Effect in assay [7] was 18.9%; in assay [8], 6.78%; in [9], -26.1%; in assay [10] it was 23.5%; in assay [11], -19.6%.
For `Cc1cc(C)n(CC2CN(CCOc3cccc(F)c3)CCO2)n1` (stereo unspecified), the Percent Effect was -4.88% in assay [1]; 7.89% in assay [2]; 0.382% in assay [3]; 4.47% in [4]; 1.59% in [5]; -3.24% in [6]. The Percent Effect in assay [7] was 1.1%; in assay [8] it was 24.5%; in assay [9], 4.43%; in [10] it was 16.1%; in assay [11], -3.81%.
For `CC(C)c1nc(C2CCCN2Cc2ccno2)no1` (stereo unspecified), the Percent Effect was -2.76% in [1]; -2.6% in [2]; -0.797% in [3]; 8.93% in [4]; -2.81% in assay [5]; 2.13% in assay [6]. Also, the Percent Effect was -1.52% in assay [7]; 14.5% in [8]; 2.91% in assay [9]; -2.44% in assay [10]; 4.2% in assay [11].
With `O=C(Cc1cccc(F)c1)N1CCCCC1c1ccn2ccnc2n1` (stereo unspecified), the Percent Effect in assay [1] was -5.83%; in [2] it was -4.05%; in assay [3] it was 14.6%; in [4], 3.14%; in assay [5] it was -3.16%; in [6] it was -4.41%. Moreover, the Percent Effect in assay [7] is 5.3%; in [8], 10.2%; in assay [9], -4.3%; in assay [10], -9.09%; in assay [11], -10.5%.
For `Cc1cccc(N2CCC(NC(=O)CCCc3cccs3)CC2)n1`, the Percent Effect in assay [1] was -3.35%; in assay [2], 11%; in [3], 0.158%; in assay [4], 5.32%; in assay [5], 5.49%; in assay [6] it was 6.82%. Further, the Percent Effect stood at 9.94% in [7]; 4.54% in assay [8]; 5.38% in assay [9]; 12.5% in assay [10]; 2.88% in [11].
With `CC1=NN(c2ccc(C(=O)N3CCCC(n4ccnc4)C3)cc2)CC1` (stereo unspecified), the Percent Effect in [1] was -5.1%; in [2] it was 10.1%; in assay [3] it was -5.15%; in assay [4], 0.444%; in assay [5], 9.35%; in [6], -1.9%. The Percent Effect in [7] is -1.06%; in [8], 15.8%; in assay [9], 10.3%; in assay [10] it was 16.5%; in assay [11], -6.17%.
As for `CC(NC(N)=O)C(=O)N(C)CCCc1cc(-c2ccccc2)no1` (stereo unspecified), the Percent Effect is -3.18% in [1]; 2.7% in [2]; 7.96% in assay [3]; -4.86% in [4]; -10.1% in assay [5]; -1.29% in assay [6]. Besides, the Percent Effect in assay [7] was 9.34%; in assay [8] it was 25%; in assay [9] it was 3.96%; in assay [10], 6.1%; in assay [11], 0.208%.
`COc1cccc(OCCNC(=O)CN2CCN(C)CC2C)c1` (stereo unspecified): the Percent Effect is -4.33% in [1]; 13.5% in assay [2]; -5.8% in [3]; 15% in assay [4]; 6.59% in [5]; -2.77% in [6]. Moreover, the Percent Effect in assay [7] is 7.54%; in [8], 11.6%; in [9], 3.96%; in [10], 18.3%; in assay [11], -8.99%.
Consider `Cc1noc(C)c1CN1CC[C@H]2OCC[C@@H](C(=O)N3CCCO3)[C@@H]2C1`, for which the Percent Effect in [1] is -8.03%; in assay [2], 16%; in assay [3], -5.74%; in assay [4] it was -1.2%; in assay [5] it was 5.02%; in assay [6], -43.5%. For the same compound, the Percent Effect was 14.7% in assay [7]; -8.37% in assay [8]; -1.04% in assay [9]; 2.5% in assay [10]; -6.96% in [11].
As for `CS(=O)(=O)N1CCOCC2(CCN(C(=O)c3cccnc3)CC2)C1`, the Percent Effect was 0.0699% in assay [1]; 2.74% in assay [2]; 2.01% in assay [3]; -0.0941% in assay [4]; 2.78% in [5]; 4.79% in assay [6]. For the same compound, the Percent Effect in assay [7] is 9.33%; in assay [8] it was -18.8%; in assay [9], 0%; in assay [10] it was 3.7%; in [11] it was -3.11%.
